High-throughput results as filed in PubChem BioAssay.
Most compounds without a hit are left out; they make up all but 5.7% or so of the library.
AHR act = activates the human aryl hydrocarbon receptor | AHR-responsive luciferase reporter cells, luminescence | 320,000 compounds, 2.5% hits | activation, % at 5 µM | P35869; in the data active = activation above about 47%;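 also: 0% = vehicle wells and 100% = reference agonist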
DAX1 inh-1 = inhibitors of DAX1 repression of SF-1 activated StAR promoter; HEK293T StAR-luciferase reporter, SF-1/DAX-1 repression relief; inhibition, % at 6.8 µM; 370,000 compounds, 1.1% hits; AID 652010;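 active = inhibition above the mean over all tested compounds plus 3 SD, cut at about 3.6% in these data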;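 also: 0% = DAX-1 cells with DMSO and 100% = cells lacking DAX-1 with DMSO; higher inhibition means more luminescence from relief of DAX-1 repression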
ssDAF12 agonist = activators of S. stercoralis DAF-12 nuclear receptor. 370,000 compounds, 1% hits. activation, % at 6.8 µM. AID 652126. HEK293 ssDAF-12/GRIP1 lit1-tk-luc reporter, luminescence; % of 3 µM dafachronic acid response;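 active = activation above the mean over all tested compounds plus 3 SD, cut at about 0.9% in these data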;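 also: 0% = DMSO-only wells and 100% = 3 µM delta7-dafachronic acid wells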
DAX1 inh-2 = inhibitors of human orphan nuclear receptor DAX1 (NR0B1). HEK293 Gal4-DAX1 luciferase reporter, luminescence. inhibition, % at 6.75 µM. 340,000 compounds, 0.99% hits. AID 504766;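 active = inhibition above the mean over all tested compounds plus 3 SD, cut at about 4.2% in these data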;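 also: 0% = DAX1-transfected cells with DMSO and 100% = empty-vector control cells with DMSO; inhibition shows as a rise in luminescence from relieved DAX1 repression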
Target sequence (P51843 207-470 limits assumed): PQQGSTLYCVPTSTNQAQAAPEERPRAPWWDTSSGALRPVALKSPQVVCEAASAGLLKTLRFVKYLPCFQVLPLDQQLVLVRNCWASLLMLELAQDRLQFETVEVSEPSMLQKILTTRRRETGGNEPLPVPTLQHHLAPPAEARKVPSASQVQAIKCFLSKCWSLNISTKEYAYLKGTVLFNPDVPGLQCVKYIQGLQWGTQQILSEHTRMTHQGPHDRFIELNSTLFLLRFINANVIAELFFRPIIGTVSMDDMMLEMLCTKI
hgDAF12 agonist = agonists of H. glycines DAF-12 nuclear receptor | 370,000 compounds, 1.8% hits | AID 687014 | HEK293 GAL4-hgDAF12 UAS-luciferase reporter, agonist luminescence; normalized to butyrate control | activation, % at 6.8 µM;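 active = activation above a cutoff set at the mean of all screened compounds plus 3 SD, cut at about 10% in these data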;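 also: 0% = DMSO wells and 100% = sodium butyrate wells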
hcDAF12 agonist = H. contortus DAF-12 activation, primary screen; HEK293 hcDAF-12 lit1-tk-luc reporter, luminescence; 0% DMSO, 100% Δ7-dafachronic acid; activation, % at 6.8 µM; 370,000 compounds, 1.4% hits;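 active = activation above the mean of all tested compounds plus 3 SD, cut at about 5.5% in these data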;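 also: 100% = response to 3 µM Δ7-dafachronic acid high control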
DAX1 inh confirm = confirmation of human DAX1 (NR0B1) inhibitors. shares compounds with DAX1 inh-1. HEK293T StAR-promoter luciferase reporter, SF-1/DAX-1 repression. inhibition, % at 6.8 µM. 2,400 compounds, 87% hits. AID 652134;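 active = inhibition above the average of every tested compound plus 3 SD, cut at about 3.8% in these data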;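 also: 0% = DAX-1 cells with DMSO and 100% = no DAX-1 control cells with DMSO; active compounds raise luminescence by relieving repression of the StAR reporter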
SF1 AF2mut Luc = nonselective inhibitor or artifact in SF-1 mutant DAX1 counter-screen | shares compounds with DAX1 inh-1 | AID 652136 | 2,400 compounds, 78% hits | inhibition, % at 6.8 µM | HEK293 StAR-luciferase, SF-1 AF2 mutant, luminescence;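 active = inhibition above the mean of all tested compounds plus 3 SD, cut at about 3% in these data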;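 also: 0% = DAX-1 transfected cells with DMSO and 100% = cells without DAX-1 with DMSO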
LXRb hcDAF ctr = LXR-beta agonism as hcDAF-12 counter-screen; shares compounds with hcDAF12 agonist; HEK293 Gal4-LXR tk-luc reporter, luminescence, 24 h; normalized: DMSO 0%, positive control 100%; activation, % at 6.8 µM; 3,400 tested, under 10 active; AID 743027;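 active = mean percent activation of the reporter above a cutoff set as the average over tested compounds plus their standard deviation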
Target sequence (P55055 whole entry, looked up, the tested form may be a part): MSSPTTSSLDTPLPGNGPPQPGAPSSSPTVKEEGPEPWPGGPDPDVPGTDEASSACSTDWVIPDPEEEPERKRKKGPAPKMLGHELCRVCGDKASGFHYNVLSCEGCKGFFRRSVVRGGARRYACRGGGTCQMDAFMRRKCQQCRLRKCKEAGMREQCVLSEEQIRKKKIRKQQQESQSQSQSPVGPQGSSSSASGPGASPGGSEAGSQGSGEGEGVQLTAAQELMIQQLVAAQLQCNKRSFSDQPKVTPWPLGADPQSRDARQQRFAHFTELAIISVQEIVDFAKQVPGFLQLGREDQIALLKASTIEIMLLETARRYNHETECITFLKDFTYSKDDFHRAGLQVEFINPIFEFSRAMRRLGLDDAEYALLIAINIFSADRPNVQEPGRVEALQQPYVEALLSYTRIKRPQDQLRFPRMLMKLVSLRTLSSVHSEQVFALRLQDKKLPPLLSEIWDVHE
hcDAF12 ag = hcDAF-12 agonism, confirmation assay; AID 743032; HEK293 hcDAF-12 lit1-tk-luc reporter, luminescence; % of Δ7-dafachronic acid response; activation, % at 6.8 µM; 3,400 compounds, 61% hits; shares compounds with hcDAF12 agonist;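 active = mean activation across triplicate tests above the threshold derived from the earlier primary screen, cut at about 5.5% in these data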;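 also: 0% = DMSO only wells and 100% = 3 µM Δ7-dafachronic acid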
hgDAF12 ag = confirmation of H. glycines DAF-12 agonists. activation, % at 6.8 µM. shares compounds with hgDAF12 agonist. HEK293 GAL4-hgDAF12 luciferase reporter, agonist mode; percent of butyrate response. 3,300 compounds, 80% hits;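 active = mean activation over triplicate wells above the hit cutoff derived from the earlier primary screen, cut at about 11% in these data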;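 also: 0% = DMSO low control and 100% = 2 mM sodium butyrate high control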
LXRb DAF12 ctr = LXR-beta agonism as DAF-12 counter-screen; shares compounds with hgDAF12 agonist; HEK293 Gal4-LXR luciferase reporter, 24 h; activation, % at 6.8 µM; 3,300 tested, under 10 active;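 active = mean activation of the triplicate above a set limit carried over from the primary screen, none filed active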
* marks the source's active call; other numbers are inactive results; . = not tested or not shown.

SMILES	AHR act	DAX1 inh-1	ssDAF12 agonist	DAX1 inh-2	hgDAF12 agonist	hcDAF12 agonist	DAX1 inh confirm	SF1 AF2mut Luc	LXRb hcDAF ctr	hcDAF12 ag	hgDAF12 ag	LXRb DAF12 ctr
C#CCOCCOCCOCCNc1nc(N2CCN(C(=O)[C@H]([C@@H](C)CC)n3cc([C@@H](N)Cc4ccc(O)cc4)nn3)CC2)nc(N2CCN(C(=O)[C@H](CCCCN)n3cc([C@@H](N)CC(C)C)nn3)CC2)n1	0	.	.	.	.	.	.	.	.	.	.	.
CC(=O)c1sc(NC(=O)c2ccc(C(C)(C)C)cc2)nc1C	-6	7.6*	1	1	13*	6.2*	14*	9.6*	.	.	19*	1
COC(=O)c1ccccc1Sc1ncnc2onc(C)c12	1	0	-1	0	1	0	.	.	.	.	.	.
Cc1ccc(-c2nc3cc(NC(=O)C(C)C)ccc3o2)cc1	3	5.1*	1.3*	-1	13*	7.9*	14*	4.4*	1	5	15*	1
CC(=O)c1sc(NC(=O)c2ccccc2F)nc1C	0	5.4*	0	0	14*	5	13*	6.4*	.	.	14*	1
Cc1noc(C)c1-c1ccc(C(=O)Nc2ccccc2)c2occc12	.	9.7*	1.0*	.	18*	5	12*	2	.	.	13*	1
O=C1c2ccccc2C(=O)C1c1ccnc2ccccc12	62*	5.3*	5.1*	2	21*	24*	-2	-4	1	18*	8	1
c1ccc2sc(-n3cc(C4CCCCC4)nn3)nc2c1	.	9.2*	1.3*	.	26*	6.6*	15*	8.7*	1	5.9*	25*	1
O=[N+]([O-])c1cccc(COc2ccc(CN3CCCC3)cc2)c1	.	4.5*	0	2	24*	3	11*	6.8*	.	.	15*	1
CC(C)CN(C(=O)c1ccc(N2CCCC2=O)cc1)c1c(N)n(Cc2ccccc2)c(=O)[nH]c1=O	-1	0	-1	0	0	-2	.	.	.	.	.	.
CCOC(=O)c1cc(-c2ccc3c(c2)OCCO3)n[nH]1	1	5.3*	0	5.8*	19*	5	13*	9.9*	.	.	17*	1
Nc1nc(-c2ccc(-c3ccccc3)cc2)cs1	-1	6.3*	0	1	19*	5	10*	6.8*	.	.	20*	1
COc1ccc(C2=Nn3c(nnc3C3CCCCC3)SC2)cc1	.	-4	-2	.	-4	-6	.	.	.	.	.	.
Cc1noc(C)c1C(=O)Nc1nc2ccc(F)cc2s1	35	8.9*	1	2	14*	7.0*	9.8*	5.3*	2	5.8*	14*	1
COc1ccccc1Cc1c(-c2ccc(C)cc2)nc2ccc(C)cn12	.	4.9*	0	.	14*	1	7.0*	5.1*	.	.	10	0
NC(=O)C(=O)NN=C1CCC(c2ccccc2)CC1 (stereo not drawn)	2	0	-1	3	0	1	.	.	.	.	.	.
CS(=O)(=O)N1CCC(Oc2cccc(C(=O)NCCCOc3cccnc3)c2)CC1	5	-12	-1	-2	-8	-3	.	.	.	.	.	.
CCOC(=O)N1CCN(C(=O)CSc2nc3c([nH]c4ccccc43)c(=O)n2CCOC)CC1	31	-1	1	0	-2	2	.	.	.	.	.	.
Cc1ccc(NC(=O)N2CCc3ccccc32)cc1C	-5	7.4*	1.2*	-2	16*	15*	16*	8.4*	2	9.4*	25*	1
COc1ccc(CCc2ccc3ccccc3n2)cc1	.	5.7*	0	2	14*	3	13*	6.8*	.	.	12*	1
O=C(N/N=C/c1ccccn1)c1cc(-c2ccccc2Cl)n[nH]1	9	0	-1	1	0	0	.	.	.	.	.	.
O=C(C1CCCCC1)N1C[C@H](O)[C@@H](n2cc(C3CC3)nn2)C[C@@H]1c1ccccc1	.	2	-1	1	-5	-2	.	.	.	.	.	.
Cc1cccc(NC(=O)c2cnc3n(c2=O)CCS3)c1	5	1	-1	1	6	0	.	.	.	.	.	.
CC(NC(=O)c1cc(COc2ccccc2)on1)c1nccs1 (stereo not drawn)	23	7.3*	0	2	20*	7.9*	8.3*	5.2*	1	6.0*	19*	1
CC(=O)c1cccc(NC(=S)NCCC2=CCCCC2)c1	4	-1	-2	-1	2	-2	.	.	.	.	.	.
SMILES	AHR act	DAX1 inh-1	ssDAF12 agonist	DAX1 inh-2	hgDAF12 agonist	hcDAF12 agonist	DAX1 inh confirm	SF1 AF2mut Luc	LXRb hcDAF ctr	hcDAF12 ag	hgDAF12 ag	LXRb DAF12 ctr
CC(NC(=O)COC(=O)c1ccccc1F)C1CC2CCC1C2 (stereo not drawn)	0	-1	0	-1	-2	-2	.	.	.	.	.	.
Cc1c(S(=O)(=O)N2CCN(c3cccc(Cl)c3)CC2)c(=O)n(C)c(=O)n1C	-4	0	-1	1	-3	1	.	.	.	.	.	.
COc1cc2c(cc1NC(=O)COCC(=O)O)oc1ccccc12	.	0	-1	0	-1	2	.	.	.	.	.	.
CC(C)NC(=O)c1ccc(CONC(=O)OCc2ccccc2)cc1	.	3	-1	0	-2	0	.	.	.	.	.	.
O=C(Cn1cnc2ccccc2c1=O)NC1CCS(=O)(=O)C1 (stereo not drawn)	-1	-1	-1	0	4	2	.	.	.	.	.	.
O=C(NOCc1ccccc1)c1ccc([N+](=O)[O-])cc1	-1	7.3*	1.8*	0	15*	2	9.7*	5.2*	.	.	12*	1
COc1ccccc1OCCNC(=O)c1ccc2c(c1)OCCO2	25	7.8*	0	1	17*	5	8.9*	6.0*	.	.	14*	1
COC(=O)[C@]12CCCCC=C1N(Cc1ccccc1)C(=O)[C@H](CC(=O)NCc1ccc(OC)c(OC)c1)C2	.	2	-1	.	0	0	.	.	.	.	.	.
COc1cccc(NC(=O)n2ccc3ccc(-c4ccc5ccn(C(=O)Nc6cccc(OC)c6)c5c4)cc32)c1	.	-3	-1	.	-1	-1	.	.	.	.	.	.
O=C(Nc1nc2ccccc2s1)c1ccc(F)cc1	19	4.7*	1.8*	2	16*	7.8*	8.0*	4.3*	2	8.8*	20*	1
